According to the supplement of paper PMC6089552:
Screen size: about 3,200 compounds; about 300 (9.4%) showed activity. The list comes from a sample in which actives are over-represented; it also holds similar structures and randomly drawn compounds.

Test system: A673/TR/shEF
Assay: cell viability (LOESS-normalised, relative to median of negative controls) (log2 ratio); higher = more viable cells (less compound effect), active = hit call of the paper (over 3 MAD below the median)
Conditions: treatment time: 72 h
Method in brief: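 Viability of A673/TR/shEF Ewing sarcoma cells was determined by CellTiter-Glo luminescence. The cells, at 1,500 per well in 384-well plates, were grown with or without doxycycline from 24 h before compound addition to switch on EWS-FLI1 shRNA knockdown, then exposed for three days to library compounds at two or more concentrations or to DMSO controls. Signals were LOESS-corrected plate by plate, normalised to the negative-control median and log2-transformed.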

[1] = 0.25 µM, library screen: screen1, EWS-FLI1 expression: high (no doxycycline)
[2] = 0.25 µM, library screen: screen1, EWS-FLI1 expression: low (doxycycline-induced shRNA knockdown)
[3] = 2.5 µM, library screen: screen1, EWS-FLI1 expression: high (no doxycycline)
[4] = 2.5 µM, library screen: screen1, EWS-FLI1 expression: low (doxycycline-induced shRNA knockdown)
[5] = 0.25 µM, library screen: screen2, EWS-FLI1 expression: high (no doxycycline)
[6] = 0.25 µM, library screen: screen2, EWS-FLI1 expression: low (doxycycline-induced shRNA knockdown)
[7] = 2.5 µM, library screen: screen2, EWS-FLI1 expression: high (no doxycycline)
[8] = 2.5 µM, library screen: screen2, EWS-FLI1 expression: low (doxycycline-induced shRNA knockdown)

Measured: cell viability (log2)

CCCCOC(=O)c1ccccc1C(=O)OCc1ccccc1
inactive: [1] 0.109 | [2] 0.0867 | [3] 0.0605 | [4] 0.00546

C[C@@H]1c2cc(O)c(O)cc2CCN1C
inactive: [5] 0.203 | [6] 0.114 | [7] 0.129 | [8] 0.102

C[N+]1(C)C2CC(OC(=O)C(CO)c3ccccc3)CC1C1OC12 (stereo not drawn)
inactive: [1] 0.0929 | [2] 0.0137 | [3] 0.182 | [4] 0.0439

CC(C)(C)c1cc(C=C(C#N)C#N)cc(C(C)(C)C)c1O
inactive: 0.025 µM, library screen: screen1, EWS-FLI1 expression: high (no doxycycline) 0.176 | 0.025 µM, library screen: screen1, EWS-FLI1 expression: low (doxycycline-induced shRNA knockdown) 0.0512 | [1] 0.092 | [2] 0.0707 | [5] 0.104 | [6] 0.0526 | [4] -0.0795 | [7] 0.0132 | [8] 0.112
active: [3] -1.1 | 25 µM, library screen: screen1, EWS-FLI1 expression: high (no doxycycline) -3.7 | 25 µM, library screen: screen1, EWS-FLI1 expression: low (doxycycline-induced shRNA knockdown) -2.45

CCC1C2CC3[C@@H]4N(C)c5ccccc5[C@]45CC(C2[C@H]5O)N3[C@@H]1O (stereo partly drawn)
inactive: [1] 0.014 | [2] -0.00944 | [3] 0.104 | [4] 0.0619

CCC(=O)Nc1ccc(Cl)c(Cl)c1
inactive: [1] 0.114 | [2] -0.0209 | [3] 0.0655 | [4] 0.0703

CC(=O)[O][Hg][c]1ccccc1
inactive: [2] -0.147
active: [1] -0.557 | [3] -2.86 | [4] -2.46

NCC(=O)c1ccccc1
inactive: [1] 0.0631 | [2] 0.0462 | [3] 0.0615 | [4] -0.00509

CCCN1CCCC2Cc3[nH]ncc3CC21 (stereo not drawn)
inactive: [5] 0.135 | [6] 0.086 | [7] 0.231 | [8] 0.107

C[C@@H]1C[C@@H]([C@H](O)CC2CC(=O)NC(=O)C2)C(=O)[C@@H](C)C1
inactive: 0.025 µM, library screen: screen2, EWS-FLI1 expression: high (no doxycycline) 0.156 | 0.025 µM, library screen: screen2, EWS-FLI1 expression: low (doxycycline-induced shRNA knockdown) 0.119 | [1] 0.141 | [2] 0.0197 | [5] 0.0548 | [6] 0.0334
active: [3] -0.514 | [4] -0.278 | [7] -0.922 | [8] -0.399 | 25 µM, library screen: screen2, EWS-FLI1 expression: high (no doxycycline) -2.23 | 25 µM, library screen: screen2, EWS-FLI1 expression: low (doxycycline-induced shRNA knockdown) -1.54

COc1ccc(CN2CCN(Cc3cccc(OC)c3)CC2)cc1
inactive: [1] -9.1e-05 | [2] 0.123 | [3] 0.136 | [4] 0.0992

ClC(Cl)=C(c1ccc(Cl)cc1)c1ccc(Cl)cc1
inactive: [1] 0.0882 | [2] 0.047 | [3] 0.0599 | [4] 0.0669

CC[C@H]1CN2CC[C@H]1C[C@@H]2[C@@H](O)c1ccnc2ccc(OC)cc12
inactive: [1] 0.074 | [2] 0.121 | [3] 0.133 | [4] 0.0925
